SMN2 splice enh: increases expression of the SMN2 splice variant; HEK293 SMN2-luciferase splicing reporter, luminescence, 30-36 h; Potency, µM (titrated, usually from 46.1 µM), inactives show top-dose activity change, positive = activation, usual class: activators; actives 2.8% (n = 210,000); AID 1458; further: % of control where 0% means no effect; nearly all actives have a fitted effect of over 55% in size
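HEK293 cells carry an SMN2 minigene-luciferase reporter in which exon 7 inclusion puts luciferase in frame. Cells were seeded at 2000 cells/well, attached for 10-12 hours, then exposed to compounds for 30-36 hours at 37C before ONE-Glo luminescence.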
Rab9 prom act: Rab9 promoter activation | Huh7 Rab9 promoter-luciferase reporter, luminescence, 24 h | Potency, µM (series often up to 9.22 µM), without a hit: at the highest dose activation, negative = inhibition, hits mostly activators | actives 2.8% (n = 320,000) | AID 485297; further: % of control where 0% means no effect; nearly all actives have a fitted effect of over 60% in size
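Cells were plated at 1500 per well in reduced-serum medium with 10% FBS and left 2 h. Compound in DMSO was then added for 24 h at 37 °C. Reporter signal was read by luminescence after 10 min with luciferase detection reagent.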
ELG1 genotoxic: genotoxicity induction in ELG1-luciferase HEK293T cells. AID 504466. Potency, µM (doses to about 46 µM), inactives show top-dose activity change, positive = activation, hits mostly activators. actives 1.3% (n = 330,000). HEK293T ELG1-luciferase reporter, luminescence, 16 h; further: % of control where 0% means no effect; nearly all actives have a fitted effect of over 60% in size
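Screening used a luciferase reporter fused to human ELG1 in HEK293T cells. Luminescence was read on a CCD plate imager after 16 hr exposure and 30 min ONE-Glo incubation.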
KinaseGlo FLuc: blocks Kinase-Glo luciferase, a counter-screen artifact; Potency, µM (series often up to 38.3 µM), inactives show at the highest dose activity change, negative = inhibition, most hits filed as inhibitors; Kinase-Glo luciferase, ATP luminescence, 8 min; actives 0.28% (n = 200,000); further: on the % scale 0 is the no-effect control and ±100 the full control effect; nearly all actives have a fitted effect of over 60% in size
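Recombinant Kinase-Glo luciferase, 10 uM ATP (linear range), luciferin; imidazole pH 7.2 / KCl / MgCl2 / Tween / BSA buffer; 8 min RT; luminescence.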
FLuc modulator: inhibits or activates purified firefly luciferase, miR-21 counter-screen; purified FLuc, Km substrates, luminescence inhibition; AID 588342; actives 6.9% (n = 360,000); Potency, µM (titrated, usually from 57.5 µM), for the others: at the top dose activity change, negative = inhibition, hits mostly inhibitors;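 further: plate controls were vehicle for no effect and reference inhibitor for full effect; nearly all actives have a fitted effect of over 55% in size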
Target sequence (P08659 whole entry, looked up): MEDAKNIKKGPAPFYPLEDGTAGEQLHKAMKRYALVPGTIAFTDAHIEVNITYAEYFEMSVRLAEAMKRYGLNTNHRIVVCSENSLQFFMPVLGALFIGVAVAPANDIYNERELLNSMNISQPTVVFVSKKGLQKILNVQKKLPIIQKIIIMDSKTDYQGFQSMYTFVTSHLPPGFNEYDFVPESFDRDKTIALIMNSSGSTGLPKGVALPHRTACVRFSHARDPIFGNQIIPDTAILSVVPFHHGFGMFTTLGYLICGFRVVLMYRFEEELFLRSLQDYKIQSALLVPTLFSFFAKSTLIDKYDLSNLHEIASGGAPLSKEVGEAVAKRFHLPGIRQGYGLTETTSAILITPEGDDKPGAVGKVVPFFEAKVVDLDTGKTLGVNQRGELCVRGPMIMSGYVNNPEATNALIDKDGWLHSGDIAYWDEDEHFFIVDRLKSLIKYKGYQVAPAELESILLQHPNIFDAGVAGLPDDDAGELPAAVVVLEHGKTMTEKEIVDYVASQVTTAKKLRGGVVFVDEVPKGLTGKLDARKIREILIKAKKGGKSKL
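Purified P. pyralis luciferase (10nM final) with 10uM D-luciferin and 10uM ATP (Km levels) in 50mM Tris acetate pH 7.5, 10mM Mg acetate, 0.01% Tween-20, 0.05% BSA; qHTS 6-point titration, ~60 µM downward; luminescence read.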
NPC1 prom act: activators of NPC1 promoter; Huh7 NPC1 promoter luciferase reporter, 24 h; Potency, µM (titrated, usually from 9.22 µM), for the others: at the highest dose activation, actives largely listed as activators; actives 2.4% (n = 320,000); AID 485313; further: % of control where 0% means no effect; nearly all actives have a fitted effect of over 60% in size
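Luminescence read-out of NPC1 promoter-driven luciferase in stably transfected Huh7 cells; compounds delivered in DMSO and left 24 h at 37C, 5% CO2, qHTS titration format.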
The depositor's hits bear a star; ? = inconclusive; · = not tested or not shown; [ ] = remark or other dose. In the library only some 7.3% were active in any assay of this set; here they are far more common. The call rests on the fitted dose curve; in most records, active means well fitted curve in the direction sought with a large enough effect; inconclusive means small, poorly fitted or top-dose-only effect, or another doubt; inactive means no such curve, though single readings can be large; an effect the other way counts as inactive or inconclusive. Potency means the concentration at half of the fitted maximal effect.

SMILES | SMN2 splice enh | Rab9 prom act | ELG1 genotoxic | KinaseGlo FLuc | FLuc modulator | NPC1 prom act
COc1ccc(CCNc2ncnc3c2c(-c2ccccc2)cn3-c2ccc(Cl)cc2)cc1OC | · | · | · | · | -4.3% | ·
CN(C)C1C(=O)C(C(N)=O)C(=O)C2(O)C(=O)C3C(=O)c4c(O)ccc(Cl)c4C(O)C3CC12 (configuration not stated) | · | · | · | 0.2%[39.9 µM] | · | ·
CN(C)c1ccc(/C=N\NC(=O)c2cccc3cc[nH]c23)cc1 | · | ? | ? | · | 12µM* | 22.4%
O=C(N/N=C/c1ccccc1C(F)(F)F)c1ccc2nc[nH]c2c1 | · | ? | 11.5% | · | ? | ?
O=C(O)Cn1cnc2c(oc3ccccc32)c1=O | · | -3.6% | -1.1% | · | -4.2% | -0.6%
CCN(CC)CCCCNC(=O)c1ccc(Cc2nc3ccccc3[nH]2)cc1 | · | · | · | -4.5% | · | ·
COc1ccc(S(=O)(=O)N2CCC(Oc3ccc(-n4cnnn4)cc3)CC2)cc1OC | -20.4% | · | · | · | -6.0% | ·
Cc1cccc(C)c1Nc1nnc(SCc2nc3ccccc3s2)s1 | ? | 24.9% | ? | -2.8% | 6.01µM* | 5.9%
CCN(Cc1ccccc1)c1ncnc2c1nnn2C | · | · | · | · | -8.3% | ·
FC(F)(F)c1ccc(NCc2ccccn2)nc1 | · | ? | ? | · | 16.9µM* | ?
O=C(CCSCc1ccccc1)Nc1ccc2c(c1)OCCO2 | · | 10.0% | 7.1% | -0.9% | 9.53µM* | -1.6%
CN(C)c1ccc(/C=N/Nc2cccc(C(=O)O)c2)cc1 | · | 10µM* | ? | · | 0.0757µM* | ?
COc1ccc(-c2nnc(SCC(=O)Nc3cccc(Cl)c3)o2)cc1 | 12.6µM* | 2µM* | ? | 2.0% | 0.7% | ?
NC(=O)c1c(NC(=O)c2ccccc2)sc2c1CCc1ccccc1-2 | ? | 3.55µM* | 6.51µM* | -9.2% | 2.13µM* | 4.47µM*
O=C(Nc1ccc(F)cc1F)NC1CCCCCCC1 | · | ? | ? | · | 12µM* | ?
C/C(=N\NC(=O)c1nn(C)c(C)c1Br)c1cccc(NC(=O)c2ccoc2C)c1 | 9.2% | ? | 15.7% | -1.6% | 2.39µM* | 25.9%
COc1ccc(-c2cn3ccccc3n2)cc1 | · | 0.398µM* | 1.3µM* | · | 0.757µM* | 0.562µM*
Cc1cc(NC(=O)Nc2ccc(Cl)cc2)no1 | · | 27.1% | 11.9% | · | ? | 27.1%
Cc1ccc(OCC(=O)Nc2ccc(S(=O)(=O)Nc3cc(C)on3)cc2)c(Br)c1 | -2.7% | · | · | · | 21.3µM* | ·
N#Cc1nc(COc2cccc(Cl)c2)oc1NCc1ccco1 | 12.0% | ? | ? | 2.7% | 19µM* | 19.3%
O=C(N/N=C/c1ccc(Cl)cc1Cl)c1cccc(F)c1 | ? | 2µM* | ? | -14.9% | 3.38µM* | 1.78µM*
N#Cc1ccc(/C=C(\C(=O)C(=O)O)c2ccc3ccccc3n2)cc1 | · | ? | ? | · | ? | 0.7%
COc1cccc(-c2nc3ccc(C(=O)NC(C)Cc4cccnc4)cc3o2)c1 (configuration not stated) | · | 2.82µM* | ? | · | 9.53µM* | 2.24µM*
COc1ccc(Cn2nnc(C(=O)Nc3ccc4c(c3)OCCO4)c2N)cc1Br | · | 12.7% | 9.6% | · | 21.3µM* | -2.3%
c1cc2c(cc1-c1csc(NNC3=NCCCCC3)n1)OCCO2 | 16.9% | ? | 15.0% | -1.3% | 19µM* | 8.1%
SMILES | SMN2 splice enh | Rab9 prom act | ELG1 genotoxic | KinaseGlo FLuc | FLuc modulator | NPC1 prom act
O=C(Nc1cc2c(cc1Cl)OCCCO2)c1ccc(F)cc1 | 7.94µM* | 2.82µM* | ? | -5.5% | 12µM* | ?
O=c1ncn(-c2ccc(F)cc2)c2ncccc12 | 4.0% | -2.8% | 4.1% | -3.6% | -0.2% | 1.4%
NC(=O)c1c(NC(=O)c2nc(SCc3ccccc3F)ncc2Cl)sc2c1CCCC2 | 9.8% | · | · | · | -0.9% | ·
CCOC(=O)c1c(N)n(-c2ccc(Cl)c(Cl)c2)c2nc3ccccc3nc12 | 3.0% | · | · | · | -1.3% | ·
COc1ccc(-c2cn(Cc3ccc4ccccc4c3)nn2)cc1 | · | 11.7% | 7.8% | · | -4.3% | 22.9%
Cc1ccc(NC(=O)c2oc3ccccc3c2C)nc1 | · | 3.16µM* | ? | · | 12µM* | 3.55µM*
CC(C)(C)C(=O)Nc1nc(-c2ccc3c(c2)OCO3)cs1 | ? | 2.82µM* | 2.31µM* | 0.7% | 7.57µM* | 3.55µM*
O=C(O)c1cccc(Nc2ccnc(Nc3cccc(C(=O)O)c3)n2)c1 | · | ? | ? | · | 6.01µM* | ?
c1ccc(Oc2cccc(OCCn3cncn3)c2)cc1 | -0.1% | 6.3% | 10.5% | 0.0% | ? | 0.1%
CCCN(CCC)C(=O)Cn1c(=O)n(-c2ccc(C)c(C)c2)c(=O)c2c3c(sc21)CCCCC3 | 0.6% | · | · | · | 4.2% | ·
O=C(CCN1C(=O)/C(=C\C=C\c2ccccc2)SC1=S)Nc1ccc(C(=O)O)cc1 | · | 29.2% | ? | · | 0.953µM* | ?
O=C(O)c1cccc(-n2sc3ccccc3c2=O)c1 | · | 0.8% | -0.3% | · | ? | 0.8%
Cc1ccc2nsnc2c1S(=O)(=O)N(Cc1ccco1)Cc1cc2cccc(C)c2[nH]c1=O | -5.8% | 0.8% | -6.0% | -5.5% | 4.8% | -2.7%
Cc1ccc(-c2[nH]n3c(=O)c4c(nc3c2C)CCCC4)cc1 | 21.4% | ? | ? | -7.4% | ? | ?
NC(=S)NNC(N)=S | 14.1% | · | · | · | · | ·
O=C(/C=C/c1c(F)cccc1Cl)c1ccc(O)cc1 | · | -0.2% | 4.2% | · | 10.7µM* | -0.2%
Cc1ccccc1-c1noc(-c2nnn(-c3ccccc3C)c2N)n1 | · | · | · | · | -10.8% | ·
Cc1cccc(C(=O)Oc2ccc3ccc(O)cc3c2)c1 | · | 0.3% | 0.9% | · | 23.9µM* | 7.6%
CCOc1ccc(-c2cccc(NC(=O)c3ccc(Br)o3)c2)nn1 | · | 1.6% | -4.4% | · | ? | 1.7%
NC(=O)C1CC(=O)N(c2ccc(OCc3c(F)cccc3Cl)cc2)C1 (configuration not stated) | · | 0.5% | 0.1% | 1.2% | -12.5% | -6.1%
O=C(Nc1ccc(-c2cn3ccsc3n2)cc1)C1CCCC1 | ? | 3.16µM* | 1.84µM* | 11.2µM* | 1.35µM* | 3.98µM*

Screening results deposited in PubChem by National Center for Advancing Translational Sciences (NCATS).
